Structures can show the parent of a compound that is named as a salt. Over roughly 2,600 compounds, “total cell number (DAPI+ nuclei) relative to DMSO vehicle control” has its median near -1.4; the lowest 2% begin near -23. The sample as a whole holds a higher share of the lowest values than the screen did.
These molecules were tested on jimpy (Plp1 jimpy) mouse iPSC-derived oligodendrocyte progenitor cells (assay: total cell number (DAPI+ nuclei) relative to DMSO vehicle control (SDs above negative control mean); higher = more surviving cells). Details: 10 µM; 3 days.
Experimental: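 Primary phenotypic screen of >3,000 bioactive compounds (Selleck L1700 and Sigma LO1280 libraries) at a single dose of 10 µM. Compounds were added to jimpy (Plp1 mutant) mouse iPSC-derived OPCs at the start of thyroid hormone-induced oligodendrocyte differentiation, one well per compound in 384-well plates. After 3 days cells were stained for MBP, Sox10 and DAPI and imaged with an Operetta system. MBP+ oligodendrocyte number and total cell number were expressed as the number of SDs above the mean of the DMSO negative control on the same plate (n=16 control wells per plate). Hits were defined as >=4 SD for oligodendrocytes and >=2 SD for total cells.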

SMILES	total cell number
CC[C@@]1(O)C(=O)OCc2c1cc1n(c2=O)Cc2cc3ccccc3nc2-1 [(S)-(+)-Camptothecin]	-9.49
CC[C@@]1(O)C(=O)OCc2c1cc1n(c2=O)Cc2cc3ccccc3nc2-1 [Camptothecin]	-22.6
CC1C2Cc3ccc(O)cc3C1(C)CCN2CC1CC1 (single isomer, unassigned; (+)) [(+)-Cyclazocine]	-1.89
CC(C)C1CNC(C(=O)O)C1CC(=O)O (stereo unspecified) [Dihydrokainic acid]	-0.564
Cc1cc([C@@H]2CCCN2C)on1 [ABT-418 hydrochloride]	-4.48
Clc1ccc(N2CCN(Cc3c[nH]c4ncccc34)CC2)cc1 [L-745,870 hydrochloride]	-5.68
COC[C@H]1OC(=O)c2coc3c2[C@@]1(C)C1=C(C3=O)C2CCC(=O)[C@@]2(C)C[C@H]1OC(C)=O (stereo partly specified) [Wortmannin from Penicillium funiculosum]	-3.09
CC[C@@H]1/C=C/C=C/C[C@H](C)[C@H](O)[C@](C)(O)C(=O)[C@H](C)[C@@H](O)[C@H](C)C(=O)[C@H](C)[C@@H](O)[C@H](C)/C=C/C(=O)O[C@H]2[C@@H](C)[C@@H](CC1)O[C@@]1(CC[C@@H](C)[C@@H](C[C@H](C)O)O1)[C@@H]2C [Oligomycin A]	-27.5
NC(Cc1cc(O)c(O)cc1O)C(=O)O (racemic) [6-Hydroxy-DL-DOPA]	-2.36
O=c1ccc2[nH]cc(C3=CCNCC3)c2[nH]1	0.673
CC1=NN=C(c2ccc(N)cc2)c2cc3c(cc2C1)OCO3	-0.785
CO[C@H]1CC[C@@H](O[C@H]2C[C@H]([C@]3(C)CC[C@]4(C[C@H](O)[C@@H](C)[C@@H]([C@@H](C)/C=C(\C)C(=O)[C@H](C)C[C@H](C)C(=O)O)O4)O3)O[C@]3(O[C@@H]([C@H]4O[C@@](O)(CO)[C@H](C)C[C@@H]4C)C[C@@H]3C)[C@@H]2C)O[C@@H]1C [Nanchangmycin]	-27.5
COc1cc(C(O)CN)ccc1O (racemic) [(±)-Normetanephrine hydrochloride]	-1.67
COc1cc2c(cc1OC)C1CC(=O)C(CC(C)C)CN1CC2 (stereo unspecified) [Tetrabenazine]	-0.277
CC(N)C(O)c1ccc(O)c(O)c1 (single isomer, unassigned; (-)) [(-)-alpha-Methylnorepinephrine]	-0.161
CCCCC/C=C\C/C=C\C/C=C\C/C=C\CCCC(=O)NCc1ccc(O)c(OC)c1 [Arvanil]	-8.09

Source: the supplement of paper PMC6135742
